Reference: PubChem BioAssay (NCI)
About 83,000 compounds went through this panel and 20% of them were active in at least one assay; those are over-represented in the sample as a whole.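 Each cell line was grown in a 96-well plate and treated with one concentration of compound for 48 hours. Values below 10 were considered active.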 Unmarked numbers belong to inactive results. Activity calls are given as the source filed them.

These compounds were tested on MDA-MB-468 breast (assay: NCI-60 one-dose screen, 48 h (100 = growth as untreated, 0 = no growth, -100 = all killed)). Conditions: 10 µM unless noted.
For C[C@H](NC(=O)c1snnc1C1CC1)c1c(F)cccc1Cl, the growth was 99.4%.
For CCN(CC)c1ccc2c(c1)Oc1nc(N)c(C#N)c(N)c1C2Sc1ccc(OC)cc1 (stereo not given), the growth was -35.3% (active).
With O=C(Nc1ncc(Cc2ccc(Cl)c(C(F)(F)F)c2)s1)c1ccc2nnsc2c1 the growth was 26.3%.
In the case of CN1CCC[C@@H]1CCO[C@](C)(c1ccccc1)c1ccc(Cl)cc1, the growth is reported as -10.5% (active).
With CCNC(=O)Oc1ccc(/C(=C(\C)c2ccccc2)c2ccc(OCCN3CCCCC3)cc2)cc1 the growth was 76.6%.
With CCc1nc2cc(/C=C/C(=O)NO)ccc2c(=O)n1CCc1ccc(F)cc1 the growth was -11.6% (active).
CCc1ccccc1-n1c(-c2ccc(OC)cc2)cc(-c2ccc(OC)cc2)c(C#N)c1=O showed a growth of 96.9%.
For Cc1nc2ccccc2c(/C=C/c2ccc(C(F)(F)F)cc2)c1C(=O)/C=C/c1ccccc1, the growth was -51% (active).
Work on O=C(NCCNCCO)c1cc([N+](=O)[O-])cc([N+](=O)[O-])c1O yielded a growth of 103%.
Work on CC1=C/C(O)CC(=O)Cc2nc(co2)C(=O)N2CCC=C2C(=O)OC(C(C)C)C(C)/C=C\C(=O)NC/C=C\1 (stereo not given) yielded a growth of 54.5%.
COc1cc(/C=C2\CN(C(=O)OC(C)(C)C)C/C(=C\c3ccc(O)c(OC)c3)C2=O)ccc1O showed a growth of 99.9%.
CC(NNC(C)c1ccccc1)c1ccccc1 (stereo not given) was tested, and the growth was 104%.
CCOc1ccc(NC(=O)c2ccoc2COc2ccccc2)cc1 showed a growth of 113%.
Compound CC/C(=C(/c1ccc(Cl)cc1)c1ccc(OCCN2CCCCC2)cc1)c1ccc(OC)cc1 has a growth of 26.5%.
With Cc1cccc(NC(=O)c2sc3nc4c(cc3c2N)C(=O)CCC4)c1 the growth was 33.1%.
COc1ccc2c(c1)OC(N)=C(C#N)C2c1ccc(F)c(F)c1 (stereo not given) was tested, and the growth was -24.4% (active).
Work on CCCCN(CCCC)CCCn1c(=O)c2sc3ncccc3c2n2nnc(-c3ccccc3)c12 yielded a growth of 109%.
COC(=O)c1ccc(C(=O)Nc2ccccc2N)cc1 gave a growth of 44%.
With O=C(c1ccccc1)N(CCc1ccc(Cl)cc1)C(=S)N(C(=O)c1ccccc1)c1ccccc1 the growth was 36%.
Compound COc1cc(/C=C/C(=O)c2nc3cc(F)ccc3nc2C)cc(OC)c1OC has a growth of 23.6%.
Work on CC(=O)OCC(COC(C)=O)(COC(C)=O)COC(C)=O yielded a growth of 102%.
Cc1cccc(N2CCC(=O)NC2=S)c1 was tested, and the growth was 100%.
Compound COc1ccc(/C=C/C(=C/c2c(O)[nH]c3cc(Br)ccc23)N=O)cc1 has a growth of 114%.
With CCO/C=N/NC(=O)c1ccncc1 the growth was 107%.
Work on C[C@@H](C(=O)NCCCC#Cc1cnc(Nc2ccc(C#N)cc2)nc1NC1CC1)N(C)C(=O)/C=C/CN(C)C yielded a growth of 39.2%.
c1ccc2c(c1)OC1OC2Oc2ccccc21 showed a growth of 97.5%.
Work on CON1C(=O)CC[C@]2(C)[C@H]3CC[C@@H]4C([C@@]5(C)CCC(=O)O5)CC[C@@]4(C)[C@]3(C)CC[C@H]2C1(C)C (stereo not given in full) yielded a growth of 94.4%.
O=C(NNC(=O)c1cccc(Cl)c1)c1ccccc1 was tested, and the growth was 94.4%.
For CS(=O)(=O)c1nccc(-c2c(-c3ccc(F)c(OCc4ccccc4)c3)nc3sccn23)n1, the growth was -68.8% (active).
In the case of Cc1ccc(C(F)(F)F)cc1N1CCN(C(=O)[C@H]2C[C@H]2c2ccc(C(F)(F)F)nc2)CC1, the growth is reported as 65.6%.
Cc1c(C(=N)C(C#N)C#N)c(=N)oc2c1ccc1ccccc12 was tested, and the growth was 54.5%.
In the case of COc1cc(/C=C/C(=O)/C=C/c2ccc(-n3ccnc3)cc2)ccc1O, the growth is reported as 37.8%.
For COc1cc(-c2csc(NC(=O)Nc3ccc(Cl)c(C(F)(F)F)c3)n2)cc(OC)c1OC, the growth was -12.7% (active).
[O-][n+]1ccccc1CCN(O)CCc1cccc[n+]1[O-] was tested, and the growth was 110%.
For Cc1cccc(NC(=O)c2sc3nc4c(cc3c2N)CCC4)c1C, the growth was 10.6%.
CS(=O)(=O)c1cccnn1 was tested, and the growth was 74%.
In the case of COc1cc2oc(-c3cccc(NC(=O)c4ccc5c(c4)OCO5)c3)cc(=O)c2c(OC)c1OC, the growth is reported as 75.5%.
Work on COc1ccc2c(c1)c(-c1nc(-c3cn(C)c4ncccc34)cs1)cn2CCCN1CCCCC1 yielded a growth of 70.9%.
Compound CN(C(=S)S(=O)(=O)C12CC3CC(CC(C3)C1)C2)c1ccccc1 has a growth of 61.7%.
In the case of CCCCN1CCN(c2ccc3nc(-c4ccc5nc(-c6ccc(OCC)c(OCC)c6)[nH]c5c4)[nH]c3c2)CC1, the growth is reported as -77.8% (active).
